Test results: PubChem BioAssay (EPA / NIEHS)
The source made the active and inactive calls. Rule for the calls: active = hit-call score of the fitted dose curve at least 0.9, where 1 is the maximum; inactive = score below 0.9.

Molecular target: Retinoic acid receptor alpha (Homo sapiens) (UniProt P10276)
Experiment: ATG_DR5_RAR_CIS: Attagene CIS-FACTORIAL HepG2 Assay for human Retinoic Acid Receptor Alpha (RARE), DR5 submotif (AID 2282934);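 for AC50: reporter responds to endogenous RAR alpha beta and gamma in HepG2 not RARA alone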
Conditions: HepG2 Attagene cis-factorial RARE DR5 reporter, mRNA; actives raise or lower the signal
Experimental: ATG_CIS is a cell-based, multiplexed-readout assay that uses HepG2, a human liver cell line, with measurements taken at 24 hours after chemical dosing in a 24-well plate.ATG_DR5_RAR_CIS is one of 52 assay component(s) measured or calculated from the ATG_CIS assay. It is designed to make measurements of mRNA induction, a form of inducible reporter, as detected with fluorescence intensity signals by Reverse transcription polymerase chain reaction (RT-PCR) and Capillary electrophoresis technology.Data from the assay component ATG_DR5_RAR_CIS was analyzed into 1 assay endpoint. This assay endpoint, ATG_DR5_CIS, was analyzed with bidirectional fitting relative to DMSO as the negative control and baseline of activity. Using a type of inducible reporter, measures of mRNA for gain or loss-of-signal activity can be used to understand the reporter gene at the transcription factor-level as they relate to the gene RARA and RARB and RARG. Furthermore, this assay endpoint can be referred to as a primary readout, because this assay has produced multiple assay endpoints where this one serves a reporter gene function. To generalize the intended target to other relatable targets, this assay endpoint is annotated to the nuclear receptor intended target family, where the subfamily is non-steroidal.
Human liver HepG2 cells are transiently transfected with multiple reporter transcription units (MRTUs) in 6-well plates using FuGene 6 reagent (Roche; 3 ml FuGene/1 mg DNA). The MRTU constructs are regulated by a cis-regulating element (promoter). […] A major difference between the CIS and TRANS system is that in CIS activities of endogenous TFs are measured, whereas the TRANS assay evaluates changes in activities of exogenous, chimeric NR-Gal4 proteins. […] At the end of 24 hour incubation, total RNA was isolated using TriZol reagent (Invitrogen). The isolated RNA is then reverse-transcribed using oligo(dT) primer and Mo-MLV reverse transcriptase (Invitrogen) with DNAse I (Ambion) treatment for 30 min. The one-tenth of the produced cDNA was amplified by PCR using Taq DNA polymerase (Invitrogen) and two reporter sequence-specific primers. The PCR products were fluorescently labeled by primer extension with 6-arboxyfluorescein (6-FAM) 5'-labeled reporter sequence-specific primer (2 min at 95 C, 20 s at 68 C and 10 min at 72 C) and these products were digested with 5U of HpaI (New England Biolabs) for 2h at 37 C. The fragments were purified using Qiaquick PCR columns (Qiagen), analyzed on an ABI 3130xL genetic analyzer (Applied Biosystems) with peak positions identified by using a set of X-rhodamine (ROX)-labeled MapMarker1000 molecular weight standards (BioVentures). The raw capillary electrophoresis data was processed using Attagraph software (Attagene).

Chain of Retinoic acid receptor alpha (Homo sapiens) (P10276 whole entry, looked up): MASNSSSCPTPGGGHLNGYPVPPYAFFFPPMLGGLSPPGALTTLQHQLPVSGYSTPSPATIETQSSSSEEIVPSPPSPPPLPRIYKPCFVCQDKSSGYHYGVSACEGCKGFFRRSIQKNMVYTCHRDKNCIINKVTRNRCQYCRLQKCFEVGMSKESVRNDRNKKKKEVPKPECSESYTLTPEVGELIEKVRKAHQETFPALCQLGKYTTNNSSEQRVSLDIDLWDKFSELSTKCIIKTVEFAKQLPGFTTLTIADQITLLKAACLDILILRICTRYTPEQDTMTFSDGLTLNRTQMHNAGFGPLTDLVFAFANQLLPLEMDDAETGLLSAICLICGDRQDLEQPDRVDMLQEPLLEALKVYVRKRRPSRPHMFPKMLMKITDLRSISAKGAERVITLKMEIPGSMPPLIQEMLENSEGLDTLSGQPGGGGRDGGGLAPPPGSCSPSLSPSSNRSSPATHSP

Compound | outcome | AC50
C=CC(C)(O)CCC=C(C)C (stereo not given) | inactive | –
Nc1ccc(NCCO)c([N+](=O)[O-])c1 | inactive | –
CC(C)(C)CC(C)(C)c1ccc(OCCOCC[N+](C)(C)Cc2ccccc2)cc1 | inactive | –
CCCCCCOC(=O)C(C)C | inactive | –
COc1cc(Cl)c(OC)cc1N | inactive | –
C/C=C(\C)C(=O)OCCc1ccccc1 | inactive | –
CC(C)CC(C)CC(O)CC(C)C (stereo not given) | inactive | –
CCC1CCCCC1 | inactive | –
CC1CC(O)CC(C)(C)C1 (stereo not given) | inactive | –
Nc1ccc2cc(S(=O)(=O)O)cc(O)c2c1N=Nc1ccccc1C(F)(F)F | inactive | –
CC(=O)O[C@H]1C[C@@H]2CC[C@@]1(C)C2(C)C | inactive | –
CCCCOCC | inactive | –
N[C@@H](Cc1cc(I)c(Oc2cc(I)c(O)c(I)c2)c(I)c1)C(=O)O | inactive | –
[O-]n1ccccc1=S.[O-]n1ccccc1=S.[Zn+2] | inactive | –
NC(=S)NNC(N)=S | inactive | –
COCCOC(=O)c1ccccc1C(=O)OCCOC | inactive | –
NCCNc1cccc2ccccc12 | inactive | –
FC(F)(F)COCC(F)(F)F | inactive | –
CS(=O)(=O)OCCCCOS(C)(=O)=O | inactive | –
CCOc1ccc(N=Nc2ccc(C=Cc3ccc(N=Nc4ccc(OCC)cc4)cc3S(=O)(=O)O)c(S(=O)(=O)O)c2)cc1 | inactive | –

Compound | outcome | AC50
CCC1(c2ccccc2)C(=O)NCNC1=O | inactive | –
O=C(O)c1cccnc1C(=O)O | inactive | –
NC1CCCCC1N (stereo not given) | inactive | –
CCCC1O[C@@H]2C[C@H]3[C@@H]4CCC5=CC(=O)C=C[C@]5(C)[C@H]4[C@@H](O)C[C@]3(C)[C@]2(C(=O)CO)O1 (stereo not given in full) | inactive | –
OCCOCCN1CCN(C2=Nc3ccccc3Sc3ccccc32)CC1 | inactive | –
CC(=O)O[C@@H]1CC2CCC1(C)C2(C)C (stereo not given in full) | inactive | –
CCCCCc1ccco1 | inactive | –
Oc1ccc2cc(SSc3ccc4cc(O)ccc4c3)ccc2c1 | inactive | –
CCCCOC(=O)CCCCCCCC(=O)OCCCC | inactive | –
C=Cc1ccc(C(C)(C)C)cc1 | – | 76.1 µM (active)
C=CC(=O)OCCC#N | inactive | –
CCOCCOCCOCC | inactive | –
O=C(O)COCC(=O)O | inactive | –
CC/C=C\CC/C=C/CO | inactive | –
OCc1ccc(Cl)cc1Cl | inactive | –
O=C(O)c1cc(C(=O)O)cc([N+](=O)[O-])c1 | inactive | –
Cc1ccc(S(=O)(=O)Oc2ccc(N=Nc3ccc(-c4ccc(N=Nc5c(O)ccc6cc(S(=O)(=O)O)cc(S(=O)(=O)O)c56)c(C)c4)cc3C)cc2)cc1 | inactive | –
C=C(C)C(=O)OCCOCCOCCOCCOC(=O)C(=C)C | inactive | –
Nc1ccc(N)c2c1C(=O)c1ccccc1C2=O | inactive | –
CSCCC=O | – | 25.5 µM (active)
